# According to PubChem BioAssay AID1347428 (National Center for Advancing Translational Sciences (NCATS), 2020):
# Screen size: about 91,000 compounds; about 290 (0.32%) were called active. Another 7% or so got no clear call; they are omitted. Calls come from the whole dose curve; as a rule, active = well fitted inhibition curve with a large enough effect; inconclusive = small, poorly fitted or top-dose-only effect; inactive = no such curve, though single readings can be large or run the other way. Many of the other results were omitted from the sample, so actives are more common in it than they were.
# Target: Single-stranded DNA cytosine deaminase (Homo sapiens) (UniProt Q9GZX7)
# Sequence (Q9GZX7 whole entry, looked up): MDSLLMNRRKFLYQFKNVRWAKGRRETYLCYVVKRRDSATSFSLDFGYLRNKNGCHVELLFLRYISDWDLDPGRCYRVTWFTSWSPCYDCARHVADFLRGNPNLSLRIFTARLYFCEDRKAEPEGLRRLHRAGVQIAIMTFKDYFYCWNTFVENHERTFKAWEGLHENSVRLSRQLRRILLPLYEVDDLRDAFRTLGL
# Test: Primary qHTS assay for inhibitors of Activation Induced Cytidine Deaminase (AID): AID signal; note: nearly all actives have a fitted effect of over 25% in size
# Details: AID deamination FRET fluorescence, UDG-coupled, 4 h; series mostly up to 115 µM; activity change, negative = inhibition: at the top concentration
# Description: Assay Provider (PI) Patricia Gearhart Ph.D.
# National Institute on Aging
# National Institute of Health (NIH), Bethesda, MD
# Assay Provider (PI) Rahul Kohli Ph.D.
# Perelman School of Medicine
# University of Pennsylvania, Philadelphia, PA
# Activation-Induced Deaminase (AID) is a cytosine deaminase which converts cytosine into uracil within stretches of ssDNA. The presence of uracil in DNA initiates a cascade of mutagenic DNA repair to introduce point mutations and DNA double strand breaks. Specific targeting of AID to the immunoglobulin heavy chain loci (Igh) promotes mutagenesis in the antibody variable region for somatic hypermutation (SHM) or switch regions leading to class switch recombination (CSR). However, AID also plays a role in accumulating unnecessary mutations across the genome. Mis-targeting of AID results in the initiation of tumor development and leads to greater drug resistance among cancer cells when continually expressed. To identify an AID inhibitor, a small molecule library will be screened in collaboration with NCATS core facility at NIH. To confirm biological function, inhibitors will be examined in an in vitro murine B-cell activation assay and subsequent secondary validation screens. Top molecules will be further screened to identify inhibitory efficacy against a wild type primary splenocytes assay. Using these approaches, we hope to identify a small molecule with great efficacy and low toxicity for use as a molecular probe to further characterize AID's intricacies, or even as a therapeutic.
# A FRET based analysis of cytosine deamination, was developed to identify potential inhibitors of AID catalytic activity. This screen has two signal output, Read 1 evaluates the AID inhibition response. The second readout (Read 2) evaluates UDG response and is uses as a counterscreen to exclude false positive inhibitors. Inhibition in AID and inactivity in the UDG signal is the desired outcome for this assay.
# SEQUENCE No. (e.g., 1, 2, 3, etc.); […] (e.g., Cells, Incubation, Reagent, etc.); VALUE; DESCRIPTION
# 1a; Reagent; 3 uL; [4/3x] 1 uM AID/2.67 U/mL UDG
# 1b; Reagent; 3 uL; 2 U/mL UDG
# 1c; Reagent; 3 uL; 1 uM AID
# 2a; Compound; 46 nL; Follow-up plates (0.64 uM - 10 mM)
# 2b; Control; 46 nL; ATA ([…] - 10 mM)
# 3; Time; 10 min; incubation at room temperature
# 5; Time; 4 hr; incubation at room temperature
# 6; Reagent; 4 uL; [2x] 250 mM NaOH
# 7; Time; 15 sec; centrifuge at 1000 rpm
# 8; Time; 30 min; incubation at room temperature
# 9a; Detection; fluorescence (Read 1: AID); EnVision (PerkinElmer) plate reader, 540 excitation and 590 emission filters
# 9b; Detection; fluorescence (Read 2: UDG); EnVision (PerkinElmer) plate reader, 560 excitation and 665 emission filters
# NOTES (numbers refer to sequence above)
# 1a; Reagents were dispensed in a medium-binding black solid-bottom Greiner plates (789176F) using a BioRptr liquid dispenser. Dispense 3 uL of [4/3x] 1 uM AID (provided by Kohli lab) and [4/3x] 2 U/mL UDG (NEB M0280L) into columns 1, 2, 5 to 48.
# 1b; Dispense 3 uL of [4/3x] 2 U/mL UDG into column 3.
# 1c; Dispense 3 uL of [4/3x] 1 uM AID into column 4.
# 2a; Compound (7-points [uM] (0.64; 3.2; 16; 80; 400; 2,000; 10,000; 20,000) double pin-transferred (Dip Factor = 2) using the Kalypsys (Wako USA) pintool equipped with a 1536 pinhead for a final concentration range of 7.32 nM - 114 uM.
# 2b; 10 mM Aurintricarboxylic Acid (Sigma A1895) (ATA, 8-point, n = 2, 1:2.5 dilution in column 2) double pin-transferred (Dip Factor = 2) using the Kalypsys (Wako USA) pintool equipped with a 1536 pinhead for a [final] range of 186 nM - 114 uM.
# 3; Room temperature incubation.
# 4; Dispense 1 uL of substrate mixture from the Kohli lab [4x] […] DJC20 and [4x] 250 nM DJC23 into columns 1 to 48 .
# 5; Room temperature incubation.
# 6; Dispense 4 uL of substrate mixture [2x] 250 mM NaOH into columns 1 to 48.
# 7; Centrifugation step to remove bubbles.
# 8; Room temperature incubation
# 9a; Fluorescence signal (column label AID) was read using the EnVision plate reader. […]
# % is set by controls: 0 for no effect and ±100 for the full control effect; potency is the fitted concentration of half-maximal effect.
Structure (SMILES),"activity change, negative = inhibition",Potency
Cc1nc2nc(SCC(=O)c3ccccc3)[nH]c2cc1Br,-8.97% (inactive),
CCOc1ccc(C(=O)Nc2cc(C(F)(F)F)ccc2Cl)cc1Cl,3.9% (inactive),
COc1cc(/C=C2/NC(=O)NC2=O)cc(I)c1OCC(=O)O,9.59% (inactive),
Cc1sc(NC(=O)Cc2ccccc2)c(C#N)c1C,8.65% (inactive),
COc1ccc(-c2cc(COC(=O)Cc3cccc(F)c3)on2)cc1,3.81% (inactive),
Cc1cccc(C(=O)OC2CCCN(C)C2)c1 (stereo not given),1.04% (inactive),
Cc1ccc(Nc2c3c(nc4ccccc24)CCC3)cc1,-5.61% (inactive),
Cc1nc2nc(SCC(=O)N(Cc3ccccc3)C(C)C)nn2c(C)c1Cc1ccccc1Cl,,22.4 µM (active)
Cc1ccccc1NC(=O)CSC1=C(C#N)C(c2ccccc2F)CC(=O)N1 (stereo not given),-9.28% (inactive),
CCCCc1c(C)nc2c(Cl)cccc2c1Cl,-2.47% (inactive),
Cc1cc(-c2ccccc2)c(-c2nc3ccccc3s2)[nH]1,67.1% (inactive),
CCCc1cc(=O)oc2cc(OS(=O)(=O)c3cccc(C#N)c3)ccc12,-6.87% (inactive),
CCc1ccc(-c2csc(/C(C#N)=C\Nc3ccccc3C)n2)cc1,-2.89% (inactive),
COc1ccccc1CN1CCC(CNC(=O)c2cnn(-c3cccc(Cl)c3)c2C2CCN(C(=O)OC(C)(C)C)CC2)CC1,,44.7 µM (active)
Cc1ccccc1C(C)NC(=O)c1cc(-c2ccccc2)n[nH]1 (stereo not given),-6.39% (inactive),
O=[N+]([O-])/C=C/c1ccc(-c2ccccc2)o1,-1.14% (inactive),
Cc1[nH]nc2c1C(c1cccc(OCc3ccc(Cl)cc3)c1)C(C#N)=C(N)O2 (stereo not given),8.28% (inactive),
O=C(c1ccc(Cl)cc1Cl)N(C1CCCCC1)C1CCCCC1,-9.19% (inactive),
Cc1ccc2[nH]c(=O)c(-c3noc(CCCC(=O)NC4CCCCC4)n3)cc2c1,11% (inactive),
Cc1ccc(S(=O)(=O)NC(C)c2cccs2)cc1 (stereo not given),2.96% (inactive),
CCOC(=O)C1CCN(C(=O)COC(=O)c2cn(-c3ccccc3)nc2-c2ccc(Cl)cc2)CC1,-1.08% (inactive),
CC(C)c1ccc2c(c1)c(SC(C)(C)C)c(CC(C)(C)C(=O)O)n2Cc1ccc(Cl)cc1,,79.4 µM (active)
CNc1snc(C)c1C(=O)N(C)CCOc1ccccc1C,4.47% (inactive),
Cc1c(C)n(Cc2ccc(Cl)cc2)c2ccc(C(=O)N3CCN(c4ccccc4F)CC3)cc12,-18.3% (inactive),

Structure (SMILES),"activity change, negative = inhibition",Potency
CCCn1c2ccccc2c2cnn(CC(=O)N3CCCC(C(=O)OCC)C3)c(=O)c21 (stereo not given),-20.2% (inactive),
Cc1ccc(CN2CCC(CNC(=O)c3cnn(-c4ccc(C)cc4)c3C3CCN(C(=O)OC(C)(C)C)CC3)CC2)cc1,-21.8% (inactive),
Cc1cccc(NC(=O)C(C#N)C(=O)CC(C)(C)C)c1 (stereo not given),-20.9% (inactive),
O=S1(=O)C=CC(N(Cc2ccccc2)Cc2ccccc2F)C1 (stereo not given),-15.4% (inactive),
O=C1SCCC1NC(=O)C(Sc1ccccc1)c1ccccc1 (stereo not given),-6.8% (inactive),
COC(=O)COc1cccc(C(=O)Nc2ccc(-c3nc4ccccc4o3)cc2)c1,2.24% (inactive),
CCn1c(C)cc(/C=C(\C#N)c2ccc(Br)cc2)c1C,-17% (inactive),
CCNCc1ccccc1C(F)(F)F,-1.7% (inactive),
COCCNc1nc(-c2ccccc2)c2cc(Br)ccc2n1,-17.5% (inactive),
O=C(O)Cn1cccc(C(F)(F)F)c1=O,-5.47% (inactive),
CCCCNC(=O)Nc1ccccc1CC(N)=O,-1.59% (inactive),
Cc1ccc2c(c1)-c1cccc3cccc(c13)C2=O,-3.02% (inactive),
O=C(CSc1nc2c(c(=O)n1CCc1ccccc1)SCC2)Nc1cccc2ccccc12,-4.61% (inactive),
O=C(NCCc1ccc(C(F)(F)F)cc1)c1ccccn1,-1.76% (inactive),
COc1ccc(-c2nnc(SCCOc3ccc(Cl)cc3Cl)n2C(C)C)cc1,-26.6% (inactive),
COc1cccc(N=C2NN=C(c3ccc4c(c3)CC(C)N4S(C)(=O)=O)CS2)c1 (stereo not given),21.3% (inactive),
CCCCCOC(=O)CSc1nc2c(c(=O)[nH]c(=O)n2C)n1CCC,-11.6% (inactive),
Cc1c(F)cccc1NC(=O)C12CC3CC(CC(C3)C1)C2,-16.2% (inactive),
Cc1cc2nc(CSc3nc4ccc(NC(=O)CCC5CCCC5)cc4s3)cc(=O)n2o1,6.43% (inactive),
Cc1ccc2[nH]c(=S)nc(-c3ccccc3)c2c1,-5.12% (inactive),
O=C(Cc1ccc(Cl)c(Cl)c1)NCC1CN(Cc2ccccc2)CCO1 (stereo not given),-0.709% (inactive),
Cc1ccccc1/C=C1\CCc2ccccc2C1=O,-12.2% (inactive),
Cc1cc(C)c(NC(=O)C(C)Oc2ccc(C#N)cc2)c(C)c1 (stereo not given),-8.62% (inactive),
COc1ccccc1-c1cc(=O)c2cc(C)ccc2o1,-7.1% (inactive),

Structure (SMILES),"activity change, negative = inhibition",Potency
COc1ccc(S(=O)(=O)N2CCc3c(c(-c4nnc(SC)n4C)nn3C)C2)cc1,-13.2% (inactive),
COc1cc(F)ccc1NC(=O)Cc1nn(C)c(=O)c2ccccc12,-4.44% (inactive),
c1ccc2cc(OCCSc3ccc4ccccc4n3)ccc2c1,-1.21% (inactive),
O=C(NC(c1ccccc1)c1ccccn1)c1cc[n+]([O-])cc1 (stereo not given),5.75% (inactive),
COc1ccc(OC)c(CNC(=O)c2scnc2C)c1,10.7% (inactive),
COC(=O)Cc1c(C)c2ccc(OCc3ccc(F)cc3)cc2oc1=O,-9.33% (inactive),
COc1cc(C(=O)Nc2ccc(C(=O)O)cc2)c2ccccc2n1,-14.4% (inactive),
O=C(NCCc1ccccc1)c1[nH]c2ccccc2c1Cl,4.63% (inactive),
CC(=O)c1ccc(NC(=O)NCCCN(C)CC(F)(F)F)cc1,7.31% (inactive),
N#CCCc1c(O)ccc2ccccc12,-3.83% (inactive),
CCc1ccc(CCC(=O)NC)cc1,-3.77% (inactive),
Cc1ccc(NC(=O)Cn2c(=O)c3c(ncn3CC(C)C)n(CC(C)C)c2=O)cc1F,-19.2% (inactive),
O=C(NCc1ccc(F)cc1)NC1CC1,10.1% (inactive),
Cc1nn(CCC(=O)Nc2c(Cl)cccc2Cl)c(=O)c(C#N)c1C,14.8% (inactive),
O=C(COc1ccccc1)NCc1ccc2c(c1)CCN2C(=O)c1ccc(F)cc1,,22.4 µM (active)
Nc1nnnn1Cc1nnc(SCc2ccc(F)cc2)n1-c1ccccc1,-7.07% (inactive),
N#Cc1cccc(NC(=S)NCCc2ccccc2)c1,-15.4% (inactive),
Cc1ccc(-n2c(=O)c3sccc3n(CC(=O)N3CCCCC3C)c2=O)cc1C (stereo not given),-1.29% (inactive),
COc1ccc(-c2csc(N)c2C#N)cc1,28.9% (inactive),
O=C(NC1CC1)c1cc(-c2ccc(Cl)cc2)nc2ccccc12,-3.94% (inactive),
O=C(O)CCCC(=O)N1CCN(c2ccc(Cl)c(Cl)c2)CC1,-1.12% (inactive),
O=C1CCCc2nccc(-c3ccc(Cl)cc3)c21,-2.16% (inactive),
